Screens from PubChem.
Most compounds without a hit are left out; they make up all but 4.4% or so of the library.
D1 PAM: human D1 dopamine receptor positive modulation; hit rate 0.036% among 360,000; AID 504651; HEK293 TREx D1 cells, calcium flux, dopamine EC20 potentiation; potentiation, % at 10 µM; in the data active = potentiation above about 30%; also: 0% is about no effect
USP1 inh: blocks the human USP1/UAF1 deubiquitinase complex. O94782. recombinant USP1/UAF1, Ub-Rhodamine cleavage fluorescence. Potency, µM (highest dose often 57.1 µM), inactives show at the top dose activity change, negative = inhibition, most hits filed as inhibitors. hit rate 0.23% among 390,000. AID 743255; active = well fitted inhibition curve with a large enough effect; inconclusive = small, poorly fitted or top-dose-only effect; inactive = no such curve, though single readings can be large or run the other way; also: potency is read from the fitted curve at half-maximal effect; % is scaled to controls: 0 for no effect and ±100 for the full control effect; nearly all actives have a fitted effect of over 60% in size
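Step one: compound is pinned into 1nM USP1/UAF1 in HEPES pH 7.8 buffer with TCEP. Step two: 15 min room-temperature incubation. Step three: Ub-Rho (150nM final) starts cleavage, tracked by fluorescence over six one-minute reads.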
TRHR enhancer: TRH receptor (human) allosteric enhancement | AID 493056 | enhancement, % at 2 µM | TRHR cells, fluo-8 calcium fluorescence, EC20 TRH enhancement | hit rate 0.66% among 360,000 | P34981; in the data active = enhancement above about 30%; also: 0% is about no effect
Target sequence (P34981 whole entry, looked up): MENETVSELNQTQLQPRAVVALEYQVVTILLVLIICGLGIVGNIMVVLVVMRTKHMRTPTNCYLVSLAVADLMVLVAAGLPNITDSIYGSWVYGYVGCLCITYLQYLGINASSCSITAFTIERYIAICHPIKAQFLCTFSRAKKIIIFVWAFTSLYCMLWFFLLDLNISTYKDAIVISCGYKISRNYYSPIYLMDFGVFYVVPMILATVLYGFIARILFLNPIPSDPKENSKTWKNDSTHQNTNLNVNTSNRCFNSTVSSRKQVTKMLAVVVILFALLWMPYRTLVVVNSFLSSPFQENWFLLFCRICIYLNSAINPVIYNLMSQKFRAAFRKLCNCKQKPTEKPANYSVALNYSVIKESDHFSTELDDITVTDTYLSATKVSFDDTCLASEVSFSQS
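Enhancer read-out: after compound pinning and an initial kinetic agonist-mode read, an EC20 of TRH (10 nM final) was injected and fluo-8 calcium signal (Ex 480/Em 530) followed at 1 s/cycle for 100 cycles in TRHR-expressing cells.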
D1 ag: human D1 receptor agonism; HEK293 T-REx D1 cells, calcium flux, agonist mode; hit rate 1% among 360,000; P21728; AID 504660; activation, % at 2 µM; also: 0% is about no effect
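Agonism was scored from calcium flux recorded over 180 s (1 read/s) after pintool compound addition, following a 10-cycle baseline. Cells were inducible force-coupled HEK293 TREx D1, plated overnight at 30 C and loaded with no-wash calcium dye.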
D1 antag: blocks dopamine activation of the human D1 receptor. P21728. HEK293 TREx D1 cells, calcium flux, dopamine EC80; active compounds read low. activity change, negative = inhibition, % at 10 µM. hit rate 3.2% among 360,000. AID 504652; in the data active = activity change below about -30%; also: % is scaled to controls: 0 for no effect and ±100 for the full control effect
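Kinetic fluorescence of a calcium dye serves as the read-out. D1-expressing Hek293 Trex cells, induced overnight at 30 C, are exposed to compound for 180 s before an EC80 dopamine addition, then read 180 s further.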
TRHR ag: activates the human TRH receptor | P34981 | TRHR cells, calcium flux fluo-8, FDSS agonist mode | activation, % at 2 µM | hit rate 0.18% among 360,000 | AID 493084; also: 0% is about no effect
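Agonist-mode FDSS calcium read (Ex 480/Em 530, 1 s cycles) in 1536-well TRHR cells with fluo-8 dye, after 10-cycle baseline and 23 nL compound addition; TRH at EC20 (10 nM final) added afterwards for the enhancer phase.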
The depositor's hits bear a star; ? = inconclusive; . = not tested or not shown. Rule as the data show it, unless noted: active = activation above about 30%; inactive = the rest.

SMILES	D1 PAM	USP1 inh	TRHR enhancer	D1 ag	D1 antag	TRHR ag
COc1ccc2nc(SCC(=O)NC(C)C)[nH]c2c1	8.1	3.9%	-2.4	5.1	10.7	-0.6
CCOC(=O)C1CCN(C(=O)CCn2c(=O)[nH]c3ccsc3c2=O)CC1	-7.3	-9.0%	3.4	2.4	-37.0*	0.5
CCCOc1ccccc1C1CC(=O)NC2=C1C(=O)CCC2 (centres undefined)	-4.4	-14.6%	4.7	14.5	5.3	1.6
C=CCC(NCc1ccccc1)c1ccc(OC)cc1 (centres undefined)	10.6	-13.4%	5.2	5.9	-33.7*	0.5
CC(=O)NC(c1cc(Cl)c2cccnc2c1O)C(C)C (centres undefined)	3.4	.	-6.2	4.5	-6.0	0.8
COC(=O)c1ccc(N)c(N=CC2=C(O)CC(C)(C)CC2=O)c1	-3.9	-16.1%	2.8	10.5	2.9	2.6
Cc1ccc(Sc2cc(C)nc(-c3ccccn3)n2)cc1	-0.6	5.7%	32.3*	4.2	3.6	-0.2
O=C(O)CC1c2ccccc2C=Cc2ccccc21	-6.3	26.2%	-2.3	0.1	-31.9*	-0.5
CCOc1ccc(-c2nc(C#N)c(NC3CC3)o2)cc1	-1.1	-18.5%	32.0*	2.4	1.5	0.5
COc1ccccc1CNC(=O)CCc1c(C)c2cc3c(C)c(C)oc3cc2oc1=O	-0.8	9.0%	16.9	6.6	-23.0	-2.5
Cc1ccc(S(=O)(=O)NCC2CCC(C(=O)NCc3cccs3)CC2)cc1 (centres undefined)	-5.8	-16.6%	-1.2	4.2	-5.5	-2.3
Cc1ccccc1Cn1nnc(C(=O)Nc2ccc3c(c2)OCCO3)c1N	0.2	-9.1%	1.6	11.5	1.0	1.4
O=C(CSc1nc(-c2ccccc2)cc(=O)[nH]1)Nc1ccccc1	-0.1	-26.7%	-3.2	11.4	2.7	-1.4
Cc1ccc(NS(=O)(=O)c2ccc3[nH]c(=O)oc3c2)cc1Cl	-8.5	-21.8%	0.0	1.4	-2.0	1.6
Cc1ccc(C(=O)NC2(C(F)(F)F)N=C(c3ccccc3)N(C3CCCCC3)C2=O)cc1 (centres undefined)	-0.9	-21.3%	1.5	0.9	-2.4	-3.4
CC(C)(C)CN1CCNC(=O)C1CC(=O)NCCc1ccccc1F (centres undefined)	-8.0	-13.3%	31.2*	3.2	-1.6	1.3
c1ccc(-c2noc(CSc3nnc(Cc4cccs4)n3-c3ccccc3)n2)cc1	-2.2	-5.8%	40.2*	5.4	8.1	1.0
COc1ccc(-c2nn(-c3ccc(F)cc3F)c3c2cnc2ccc(F)cc23)cc1	-0.1	-26.6%	-0.6	2.7	9.1	0.5
COc1ccc(S(=O)(=O)NCc2nc(-c3ccccc3)no2)cc1	-1.6	20.3%	1.4	2.6	2.6	-0.8
CCC(C)(C)C(=O)Nc1ncc(S(=O)(=O)c2ccc([N+](=O)[O-])cc2)s1	-5.8	-7.3%	3.3	23.8	-5.2	3.9
O=S(=O)(Cc1ccccc1)N1CCN(C/C=C/c2ccccc2)CC1	-12.3	-7.2%	1.3	47.4*	-32.9*	-1.6
CCOC(=O)c1sc(NC(=O)/C=C/c2cnn(CC)c2C)c(C(=O)OCC)c1C	-4.0	-12.6%	5.9	6.9	-60.0*	0.1
CCc1ccc2occ(CC(=O)Nc3sc4c(c3C(=O)NCCOC)CCCC4)c2c1	0.5	-30.9%	-1.7	-2.2	6.1	0.2
C=CCc1ccccc1OCC(O)CN1CCN(c2ccc(C)cc2)CC1 (centres undefined)	-11.8	-4.3%	2.7	1.3	-49.8*	-0.1
Cc1cccc(/C=N/NC(=O)c2ccc(NC(=O)c3ccc(Cl)cc3)cc2)n1	-11.9	-8.6%	5.2	1.5	-83.2*	0.3
SMILES	D1 PAM	USP1 inh	TRHR enhancer	D1 ag	D1 antag	TRHR ag
COc1ccccc1NC(=O)CSC1=Nc2ccccc2C2=NC(Cc3ccccc3)C(=O)N12 (centres undefined)	2.6	-15.4%	2.8	4.3	15.5	-1.5
COc1ccc(Cn2c(CNC(=O)Cc3ccc(OC)c(OC)c3)nc3cccnc32)cc1	-2.6	18.4%	-0.1	0.3	-2.1	-0.2
Cc1cc(C)cc(OC(=O)CCN2C(=O)C3C4C=CC(C5CC45)C3C2=O)c1 (centres undefined)	0.5	-3.1%	-0.2	0.1	4.0	-1.7
COc1ccc(OC)c(NC(=O)C2=C(C)C(=O)OC23CCCCCC3)c1	-2.5	-22.3%	19.5	-1.5	3.4	-0.8
Cc1ccc(NC(=O)CN2CCN(C3CCCCC3)C(=O)C2=O)cc1C	1.2	-6.2%	2.2	1.8	-1.4	-0.5
CCCN1CCCc2cc(CN)ccc21	-2.2	15.8µM*	1.2	3.3	1.6	0.9
COc1cc(OC)c2c(-c3ccccc3)cc(=O)oc2c1C(CC(=O)N1CCN(c2ccccc2)CC1)c1ccc(N(C)C)cc1 (centres undefined)	-5.2	-18.9%	0.1	-1.2	-13.4	0.0
CCc1ccc2n(-c3ccc(OC)cc3)c([S-])c(C(=O)Nc3cc(C)cc(C)c3)[n+]2c1	-0.7	-6.9%	1.1	1.7	13.3	-0.3
CCOc1ccc(NC(=O)CC2C(=O)N(c3cccc(C)c3)C(=O)N2CCC2=CCCCC2)cc1 (centres undefined)	-1.9	-26.0%	3.9	3.0	-0.6	0.7
CCOC(=O)c1sc2nc(CSc3ccccc3)nc(NCCN(C)C)c2c1C	-10.3	-13.6%	-11.6	50.4*	-20.4	-1.5
CCC(Sc1ncnc2sc3c(c12)CCCC3)C(=O)OCC(C)C (centres undefined)	0.7	-27.6%	1.0	1.7	3.9	-0.1
CC(C)(C)C(=O)C1=C(O)C(=O)N(Cc2ccccc2)C1c1ccccc1F (centres undefined)	-6.2	-16.1%	5.7	53.5*	-13.0	-0.1
CC(C)(C)c1ccc(/C=C2\Oc3cc(O)ccc3C2=O)cc1	-3.1	-23.8%	-4.7	11.0	-46.4*	14.8
Cc1ccc(NC(=O)C2CCCN(c3ncnc4onc(C)c34)C2)c(Cl)c1 (centres undefined)	-7.5	-25.0%	-7.5	14.5	-53.9*	0.1
CCOC(=O)C1=C(CS(=O)(=O)c2ccc(OC)c(Cl)c2)NC(=O)NC1c1cccc(OC)c1 (centres undefined)	-1.6	-20.7%	-6.7	-0.9	4.7	-0.4
COc1ccc(F)cc1S(=O)(=O)N1CCCC(C)C1 (centres undefined)	-4.7	-6.7%	13.5	0.2	4.6	0.1
Cc1ccccc1N/C(=N/S(=O)(=O)c1cc(F)ccc1F)c1ccccc1	-11.2	-20.8%	-7.6	2.5	-31.0*	-0.4
